{"source": "PubChem BioAssay (NCATS)", "note": "Results filed as inconclusive are left out. The source made the active and inactive calls. Calls come from the whole dose curve; as a rule, active = well fitted cell-killing curve with a large enough effect; inconclusive = small, poorly fitted or top-dose-only effect; inactive = flat fitted curve, though single readings scatter."}
{"test": "Cell Viability - Renal Proximal Tubule (AID 545);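 note: 0% = DMSO only and -100% = 100 µM tamoxifen; nearly all actives have a fitted effect of over 40% in size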", "conditions": "renal proximal tubule cells viability, primary cells of rat origin; series mostly up to 91.7 µM; activity change, negative = cytotoxicity: at the top concentration", "description": "NIH Chemical Genomics Center [NCGC]\nNIH Molecular Libraries Screening Centers Network [MLSCN]\nNational Institutes of Environmental Health Sciences [NIEHS]\nNational Toxicology Program [NTP]\nWe have developed a 1536-well cell-based assay for quantitative high throughput screening (qHTS) against a number of cell lines to determine in vitro cytotoxicity of small molecules. This particular assay uses the renal proximal tubule cells which are derived from normal kidney cells freshly isolated from rat.\nNCGC Assay Protocol Summary:\nThe CellTiter-Glo luminescent cell viability assay (Promega) is a homogeneous method to measure the number of viable cells in culture. The end point readout of this assay is based on quantitation of intracellular ATP, an indicator of metabolic activity, using the luciferase reaction. Luciferase catalyzes the oxidation of beetle Luciferin to oxyluciferin and light in the presence of ATP. The luminescent signal is proportional to amount of ATP present.\nUsing the CellTiter-Glo luminescent cell viability assay, the amount of cellular ATP was measured in the renal proximal tubule cells with complete culture medium following compound treatment for 40 hours. The assay was performed in opaque white Kalypsys 1536-well plates. In the screen, tamoxifen and doxorubicin were used as positive controls. Library compounds were measured for their ability to cause acute toxicity in the cell line, as reflected by a decrease in intracellular ATP levels, in a concentration-dependent manner. […] AC50 values were determined from concentration-response data modeled with the standard Hill equation.\nqHTS protocol for CellTiter Glo renal proximal tubule cell assay\n[Step] [Parameter] [Value] [Description]\n1. Reagent; 5 uL; 1000 renal proximal tubule cells/well\n2. Time; 5 hr; 37 °C incubation\n4. Controls; 23 nL; Tamoxifen 0.34 uM to 100 uM & Doxorubicin 0.02 nM to 100 uM\n5. Time; 40 hr; 37 °C incubation\n6. Reagent; 5 uL; CellTiter Glo reagent\n7. Time; 20 min; Room Temperature\n8. Detection; Luminescence; Viewlux plate reader\nKeywords: cell viability, cytotoxicity, renal proximal tubule cells, luminescence, NTPHTS, NTPHTS_NCGC, NIEHS, EPA, DSSTox, MLSMR, MLSCN, NIH Roadmap, qHTS, NCGC"}
{"smiles": "Cc1ccc(CO)cc1", "activity change, negative = cytotoxicity": "-10.5% (inactive)"}
{"smiles": "OC(CCl)CCl", "activity change, negative = cytotoxicity": "-11.7% (inactive)"}
{"smiles": "c1ccc2[nH]cnc2c1", "activity change, negative = cytotoxicity": "-14.7% (inactive)"}
{"smiles": "COc1ccc(N)c(OC)c1", "activity change, negative = cytotoxicity": "-1.27% (inactive)"}
{"smiles": "CC=C(Cl)Cl", "activity change, negative = cytotoxicity": "0.834% (inactive)"}
{"smiles": "C1CCCC1", "activity change, negative = cytotoxicity": "-0.372% (inactive)"}
{"smiles": "CC(=O)OC(C)=O", "activity change, negative = cytotoxicity": "-11.8% (inactive)"}
{"smiles": "c1ccc2n[nH]nc2c1", "activity change, negative = cytotoxicity": "-6.59% (inactive)"}
{"smiles": "CCC1CO1", "note": "(stereo not given)", "activity change, negative = cytotoxicity": "-17.3% (inactive)"}
{"smiles": "CCOCC(=O)O", "activity change, negative = cytotoxicity": "-7.55% (inactive)"}
{"smiles": "CC(C)C=O", "activity change, negative = cytotoxicity": "-5.55% (inactive)"}
{"smiles": "C/C=C(/C)C#N", "activity change, negative = cytotoxicity": "7.39% (inactive)"}
{"smiles": "c1ccsc1", "activity change, negative = cytotoxicity": "-7.05% (inactive)"}
{"smiles": "CC(C)Nc1ccccc1", "activity change, negative = cytotoxicity": "-5.82% (inactive)"}
{"smiles": "O=C(O)CN(CC(=O)O)CC(=O)O", "activity change, negative = cytotoxicity": "-5.21% (inactive)"}
{"smiles": "CC(C)(c1cc(Br)c(OCC(Br)CBr)c(Br)c1)c1cc(Br)c(OCC(Br)CBr)c(Br)c1", "note": "(stereo not given)", "activity change, negative = cytotoxicity": "1.22% (inactive)"}
{"smiles": "CCCC(Cl)CCCC(Cl)CCC(Cl)CCC(Cl)CCC(Cl)CCCC(Cl)CCC", "note": "(stereo not given)", "activity change, negative = cytotoxicity": "-7.23% (inactive)"}
{"smiles": "C=CCOC(=O)CCCCCCCC", "activity change, negative = cytotoxicity": "-3.13% (inactive)"}
{"smiles": "O=C(O)c1ccccc1Cl", "activity change, negative = cytotoxicity": "-5.4% (inactive)"}
{"smiles": "O=C(O)c1cccc([N+](=O)[O-])c1", "activity change, negative = cytotoxicity": "-4.9% (inactive)"}
{"smiles": "Cc1ccc([N+](=O)[O-])c(N)c1", "activity change, negative = cytotoxicity": "-3.37% (inactive)"}
{"smiles": "O=C1C=CCCC1", "activity change, negative = cytotoxicity": "4.13% (inactive)"}
{"smiles": "Cc1ccccc1Br", "activity change, negative = cytotoxicity": "-5.42% (inactive)"}
{"smiles": "Nc1cccc(S(=O)(=O)O)c1", "activity change, negative = cytotoxicity": "-9.35% (inactive)"}
{"smiles": "Clc1cc(Cl)cc(Cl)c1", "activity change, negative = cytotoxicity": "2.92% (inactive)"}
{"smiles": "CCCCC(CC)COC(=O)CCCCC(=O)OCC(CC)CCCC", "note": "(stereo not given)", "activity change, negative = cytotoxicity": "2.26% (inactive)"}
{"smiles": "CCc1ccccc1", "activity change, negative = cytotoxicity": "1.46% (inactive)"}
{"smiles": "CCNc1ccccc1", "activity change, negative = cytotoxicity": "-7.84% (inactive)"}
{"smiles": "C=CCCCC", "activity change, negative = cytotoxicity": "-3.9% (inactive)"}
{"smiles": "Cc1ccc(C)c(N)c1", "activity change, negative = cytotoxicity": "-4.19% (inactive)"}
{"smiles": "O=C(O)CNC(=O)c1ccc(CO)o1", "activity change, negative = cytotoxicity": "3.24% (inactive)"}
{"smiles": "CCOC(=O)C(C)C(C)=O", "note": "(stereo not given)", "activity change, negative = cytotoxicity": "0.477% (inactive)"}
{"smiles": "Cc1cccc2cccnc12", "activity change, negative = cytotoxicity": "-0.457% (inactive)"}
{"smiles": "Cc1ccc2c(c1[N+](=O)[O-])C(=O)c1ccccc1C2=O", "activity change, negative = cytotoxicity": "-5.65% (inactive)"}
{"smiles": "NC(N)=S", "activity change, negative = cytotoxicity": "7.2% (inactive)"}
{"smiles": "Clc1ccccn1", "activity change, negative = cytotoxicity": "-9.62% (inactive)"}
{"smiles": "CC/C(C)=N/O", "activity change, negative = cytotoxicity": "-5.26% (inactive)"}
{"smiles": "C=CCCCCCC", "activity change, negative = cytotoxicity": "1.76% (inactive)"}
{"smiles": "Cc1ccc(C)o1", "activity change, negative = cytotoxicity": "-6.14% (inactive)"}
{"smiles": "O=[N+]([O-])c1ccccc1CCO", "activity change, negative = cytotoxicity": "0.946% (inactive)"}
